Usually inhibition stands for the relative decrease from the control value, in per cent.

Structures are written as SMILES. The whole screen tested about 140,000 compounds, of which about 220 (0.16%) were called active. The sample as a whole holds a higher share of actives than the screen did. Values without a mark were called inactive. Cut-off read from the data, not from the text of the source: active = inhibition above about 50%; inactive = the rest.

The test system of the experiment is YopH tyrosine phosphatase [Yersinia enterocolitica]. Nature of the experiment: inhibition of Yersinia YopH phosphatase – biochemical, fluorescence Ex485/Em525, primary screen (AID 898). The note with it: hits give high values, concentration not given here.
`COc1ccc(-n2c(C)cc(C(=O)CN3C(=O)NC4(CCc5ccccc54)C3=O)c2C)cc1` (configuration not stated): the inhibition was -19.6%. The value for `Cc1nc2ccccc2n1CC(=O)N/N=C/c1cccs1` was -17.2%. On to `CCCCN(C)c1ccc([N+](=O)[O-])cc1`, for which the inhibition is -11%.

On to `CCCC(NC(=O)c1ccco1)c1nc2ccccc2[nH]1` (configuration not stated), for which the inhibition was -24.8%. The value for `COC(=O)c1nc2ccccc2s1` was -16.5%; that for `Nc1nnc(SCC(=O)OCc2ccc(Cl)c(Cl)c2)s1` was -17.1%; that for `CCc1ccc(C(=O)OCC(=O)Nc2cccc(S(=O)(=O)NC3=NCCCCC3)c2)cc1` was -20.5%. As to `Cc1ccc(-c2cc(C(=O)N/N=C/C=C/c3ccccc3)n[nH]2)o1`, the inhibition was -23%.

As for `CC/C(=N\NC(=O)c1ccccc1Cl)c1ccc(Br)s1`, the inhibition was -30%. As for `CC(=O)c1ccc(NC(=S)NC(=O)CC(C)C)cc1`, the figure is -2.98%; as for `Cc1cccc(N2C(=O)SC(SC(=Nc3ccccc3)Nc3ccccc3)C2=O)c1` (configuration not stated), -18.8%. As for `Cc1ccc(/C=C/C(=O)Nc2cc(S(=O)(=O)N3CCCCCC3)ccc2OCC(F)(F)F)o1`, the inhibition was 7.49%. For `Cn1cnc(C(F)(F)F)c1-c1ccc([N+](=O)[O-])cc1`, the inhibition is -26.6%. For `Brc1ccc(C2CC(c3ccccc3)=Nc3ccccc3N2)cc1` (configuration not stated), the inhibition is -11.5%. Consider `O=C(CSc1nc2ccccc2[nH]1)Nc1nc(-c2ccccc2)c(-c2ccccc2)o1`, for which the inhibition was -23.6%.

On to `O=C(NC(CC(=O)N1CCN(c2ccccc2)CC1)c1ccccc1)c1ccccc1Cl` (configuration not stated), for which the inhibition is -12%. The value for `CCOC(=O)c1csc(NC(=O)Nc2cccc(OC)c2)n1` was -29.1%.

In the case of `COC(=O)Cc1ccc(NC(=S)NCc2ccccc2)cc1`, the inhibition is -21.4%. The value for `CCOC(=O)c1c(/N=C/c2cc(C)ccc2O)sc2c1CCC2` was -9.28%; that for `C=CCNC(=O)/C=C/c1ccc(C(C)C)cc1` was -23.5%. The value for `COC(=O)/C=C\C(=O)Nc1cccc([N+](=O)[O-])c1` was -15.7%; that for `COc1cccc(NC(=S)NCc2ccco2)c1` was -28.3%; that for `COc1cc(/C=N/NC(=O)CCc2n[nH]c(=O)[nH]c2=O)ccc1O` was -11.1%. On to `Cc1ccc(OCc2nnc(SC3CCc4ccccc4C3=O)n2C)cc1` (configuration not stated), for which the inhibition is -10.2%.

For `CCCCNC(=O)C1CCC(CNS(=O)(=O)c2ccc(NC(C)=O)cc2)CC1` (configuration not stated), the inhibition is -25.8%. For `C/C(=N\NC(=O)CCn1nc(C)cc1C)C(C)(C)C`, the inhibition was -8.98%. The value for `CCCN1CNC(=S)N(CCc2ccccc2)C1` was -20.8%; that for `O=C(OCC1O[C@@H](OC(=O)c2cc(O)c(O)c(O)c2)[C@@H](OC(=O)c2cc(O)c(O)c(O)c2)[C@@H](OC(=O)c2cc(O)c(O)c(O)c2)[C@@H]1OC(=O)c1cc(O)c(O)c(O)c1)c1cc(O)c(O)c(O)c1` (some centres not stated) was 71.9% (active). The value for `Cc1ccc2c(c1)C1CN(C)CCC1N2C(=O)c1ccccc1NS(=O)(=O)c1ccc(F)cc1C` (configuration not stated) was -30.2%; that for `Cc1cccc(CSc2ccc(-c3cccs3)nn2)c1` was -8.04%. The value for `Cc1ccc(C(=O)N(CN2CCCC2=O)c2ccc(F)cc2)cc1` was -41.7%; that for `CCCCc1cc2c(s1)CCCC/C2=N/O` was -2.52%.

As to `CC(C)Cc1nn2c(=O)cc(O)nc2s1`, the inhibition is -35.6%. As for `Cc1coc2c(O)cc3c(c12)OC1(N2CCCCC2)C(=O)NCCCC31` (configuration not stated), the inhibition is 73% (active). The value for `COc1ccc2oc(-c3cccc(NC(=O)CSc4ccc(Cl)cc4)c3)nc2c1` was -28.2%.

For `CCOC(=O)/C=C/C(=O)OCC(=O)NC(c1ccccc1)c1ccccc1`, the inhibition is -29%. Turning to `CCn1c(C(C)NC(=O)c2ccc(C)cc2)n[nH]c1=S` (configuration not stated), the inhibition was -41.3%. The value for `CC(=O)NC1C(OCc2ccccc2)OC(COC(C)=O)C(OC(C)=O)C1OC(C)=O` (configuration not stated) was -23.9%. The value for `COc1ccc2c(CC(=O)OCC(=O)Nc3ccccc3[N+](=O)[O-])coc2c1` was -29.4%; that for `C=CCNCCCCOc1ccccc1` was -29.1%.

On to `C/C(=N/NC(=S)Nc1ccccc1)c1ccc2c(c1)OCO2`, for which the inhibition is -22.5%. As for `Cc1cccc(OCCNC(=S)NC(=O)c2cccnc2)c1`, the figure is -28.5%; as for `CCS(=O)(=O)Nc1cccc(-c2cc(-c3ccccc3)c3cc(C)ccc3n2)c1`, -8.31%; as for `CCCCOc1ccc(NC(=O)[C@@H]2CCCN2C(=O)C2CCN(S(=O)(=O)c3ccc(C)cc3)CC2)cc1`, -8.82%. The value for `CC1CCN(C2=NC(=O)/C(=C/c3cn[nH]c3-c3ccccc3)S2)CC1` was -21.6%; that for `Cc1ccccc1/[N+]([O-])=C/c1ccncc1` was 77.8% (active). As for `O=C(Nc1ccccc1Cc1ccccc1)c1ccc2c(c1)SC1=NS(=O)(=O)CCN12`, the figure is -31.8%.

Consider `CN(C)c1ccnc2sc(C(=O)c3ccccc3)c(N)c12`, for which the inhibition was 9.26%.

With `COc1ccc(-c2nnc(SCC(=O)c3cccs3)o2)c(OC)c1`, the inhibition is 90.3% (active).

Take `Cc1ccc(-c2csc(NNC(=O)c3ccccc3)n2)cc1`: the inhibition was -36.8%.

Turning to `O=C(NCCC1=CCCCC1)c1ccc(Cl)c([N+](=O)[O-])c1`, the inhibition was -21.9%.

For `O=C(/C(=C/c1cccc(Cl)c1)c1nc2ccccc2[nH]1)c1ccccc1`, the inhibition is -25%. As for `Cc1scc(C(=O)NNC(=S)NCC(C)C)c1C`, the figure is -19.1%. The value for `O=[N+]([O-])c1ccc(N/N=C2/CCCCC2c2ccccn2)c([N+](=O)[O-])c1` (configuration not stated) was -15.4%; that for `CC(C)(C)c1ccc(NC(=O)COC(=O)CCc2nc3ccccc3c(=O)[nH]2)cc1` was -15.2%. Regarding `O=C1NC(c2ccc(-c3ccccc3[N+](=O)[O-])o2)C(C(=O)c2ccc(Cl)cc2)C(O)(C(F)(F)F)N1` (configuration not stated), the inhibition is -11.1%. The value for `CC1(C)C2CC=C(/C=N/NC(=O)c3ccc(Cl)cc3)C1C2` (configuration not stated) was -29.6%. As for `Cc1ccc(NC(=O)Cn2cccc2C2=NC(c3ccccc3)CO2)c(C)c1` (configuration not stated), the figure is -4.93%; as for `CN(CC(=O)NCCc1ccccc1)S(=O)(=O)c1cnc[nH]1`, -21%; as for `COC(=O)c1sc(N)c(C(=O)OC)c1COC(=O)CNS(=O)(=O)c1ccc(C)cc1`, -21.7%. On to `COc1cccc(-n2c(SCC(=O)c3c[nH]c4ccccc34)nc3ccccc3c2=O)c1`, for which the inhibition is -22.8%. Regarding `O=C(CN1CCN(c2ccccn2)CC1)N1CCc2ccccc21`, the inhibition was -10%. The value for `O=C(NCCOc1ccccc1Cl)C(=O)Nc1ccccc1` was -35.1%; that for `O=C(COC(=O)c1cc2c(s1)CCCC2)NCc1ccccc1Cl` was -45.2%; that for `O=C(CN1C(=O)/C(=C\c2ccc(C(F)(F)F)cc2)Sc2ccccc21)NCc1ccco1` was -14.7%. As for `COCCCNC(=O)Cn1cc(/C=C(\C#N)C(=O)N2CCN(c3ccccc3)CC2)c2ccccc21`, the figure is -25.6%. Regarding `COc1ccc(/C=C/C(=O)NC(=S)NN2CCCCC2c2cccnc2)cc1` (configuration not stated), the inhibition was -20.6%. On to `CC1(c2cccc([N+](=O)[O-])c2)CC(C)(C)N(C(=O)c2ccccc2)c2ccccc21` (configuration not stated), for which the inhibition is -13.3%.

`Cc1ccc(S(=O)(=O)N2CCOCC2)cc1C(=O)NC(=S)N(Cc1ccccc1)C(C)C`: the inhibition is -13.5%. In the case of `Cc1ccc(NC(=O)CCC(=O)N/N=C/c2ccco2)c(C)c1`, the inhibition is -19.1%.

`CCCc1nc(SCC(=O)Nc2ccc(S(=O)(=O)N(C)C)cc2)c2ccccc2n1`: the inhibition is -25.4%. As for `CC1=CC(=C(C#N)c2nc3ccccc3s2)C=C(C)N1c1ccc(F)cc1F`, the figure is 79.4% (active); as for `NC1=NN(c2cccc(C(=O)O)c2)C(=O)C1`, -7.9%. As for `CC(C)C(=O)Nc1ccc(C(=O)NNC(=O)c2cccs2)cc1`, the inhibition is -18.7%. The value for `O=C(OCc1ccc(Br)cc1)c1cccc(-c2nnc(-c3ccccc3)o2)c1` was -11.6%; that for `Cc1ccc(S(=O)(=O)N(CC(=O)Nc2cccc([N+](=O)[O-])c2)Cc2ccc(Cl)cc2)cc1` was -31.4%; that for `CC(C)c1nccn1S(=O)(=O)c1cc([N+](=O)[O-])ccc1Cl` was -25.1%.

For `CC(=O)Nc1ccc(S(=O)(=O)N2CCN(c3ccc([N+](=O)[O-])c(NCCN4CCOCC4)c3)CC2)cc1`, the inhibition is -27.6%. Turning to `CC(=O)c1c(O)cc2n(c1=O)-c1ccc(Cl)cc1C2(C)C`, the inhibition is -21.9%. Regarding `COc1ccc(CNC(=O)CCCn2nc(C)c([N+](=O)[O-])c2C)cc1`, the inhibition was -22.1%. Take `COc1ccc(-n2c(C)cc(C(=O)CSc3nnc(-c4cccs4)o3)c2C)cc1`: the inhibition was -23.9%. As for `Cc1cc(C(=O)CSc2nc(N)cc(=O)[nH]2)c(C)n1-c1cccc(F)c1`, the figure is -16.4%; as for `Cc1ccccc1Cn1nc(C)c(NC(=O)C(F)(F)F)c1C`, -28.6%.

`CCOC(=O)C1=C(c2ccc(OC)cc2)C(=O)c2ccccc2C1=O`: the inhibition was 16.7%. On to `CCOc1ccc(Br)cc1S(=O)(=O)Nc1cccc(S(=O)(=O)N(CC)CC)c1`, for which the inhibition is -29.5%. Regarding `CCNC(=S)N1CCC(c2nc3cc(C)c(C)cc3[nH]2)CC1`, the inhibition was -17.7%.

With `CCOc1ccc(Oc2nc(C)cc(OC)n2)nn1`, the inhibition is -16%.

Source of the values: PubChem BioAssay AID898 (University of Pittsburgh Molecular Library Screening Center, 2007).
